Source: PubChem BioAssay (several laboratories)
In the library only some 2% were active in any assay of this set; here they are far more common.
Exocytosis inh: lytic granule exocytosis inhibition. 360,000 compounds, 0.66% hits. TALL-104 LAMP-1 surface exposure, flow cytometry; cells stimulated with thapsigargin and PMA. AID 651702. inhibition, % at 10 µM;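 active = inhibition above about 55%, limit read from the data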
VLA-4 inh: inhibition in a human VLA-4 binding assay; inhibition, % (about 7 µM as worked out from the volumes in the protocol); VLA-4 expressing cells, ligand binding flow cytometry; 330,000 compounds, 0.2% hits; in the data active = inhibition above about 50%
PG9 binder: PG9 antibody binding by small molecule; TR-FRET gp120-PG9 antibody binding; inhibition, % at 6.7 µM; 360,000 compounds, 0.43% hits; AID 624416; in the data active = inhibition above about 8.5%
ABCB6 inh 2: human ABCB6 transporter inhibition; 360,000 compounds, 0.19% hits; K562-ABCB6 porphyrin accumulation, flow cytometry, 1 h; stronger effect = lower value; Q9NP58; fluorescence ratio to DMSO, % at 10 µM; AID 602162;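 active = fluorescence ratio to DMSO below 75%, the collection mean minus 3 SD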;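 also: signal is porphyrin accumulated inside mitochondria; 100% equals median channel fluorescence of DMSO control wells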
Rev-erbA mod: modulates human Rev-erb alpha binding to DNA. 370,000 compounds, 0.79% hits. activity, % at 10 µM. Rev-erbα–FITC-DNA binding, fluorescence polarization, 90 min;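 active = activity above about 14%, limit read from the data; passing the limit was not always enough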;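 also: 0% = DMSO wells with 35 nM protein and 100% = DMSO wells with 750 nM protein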
Target sequence (P20393 whole entry, looked up): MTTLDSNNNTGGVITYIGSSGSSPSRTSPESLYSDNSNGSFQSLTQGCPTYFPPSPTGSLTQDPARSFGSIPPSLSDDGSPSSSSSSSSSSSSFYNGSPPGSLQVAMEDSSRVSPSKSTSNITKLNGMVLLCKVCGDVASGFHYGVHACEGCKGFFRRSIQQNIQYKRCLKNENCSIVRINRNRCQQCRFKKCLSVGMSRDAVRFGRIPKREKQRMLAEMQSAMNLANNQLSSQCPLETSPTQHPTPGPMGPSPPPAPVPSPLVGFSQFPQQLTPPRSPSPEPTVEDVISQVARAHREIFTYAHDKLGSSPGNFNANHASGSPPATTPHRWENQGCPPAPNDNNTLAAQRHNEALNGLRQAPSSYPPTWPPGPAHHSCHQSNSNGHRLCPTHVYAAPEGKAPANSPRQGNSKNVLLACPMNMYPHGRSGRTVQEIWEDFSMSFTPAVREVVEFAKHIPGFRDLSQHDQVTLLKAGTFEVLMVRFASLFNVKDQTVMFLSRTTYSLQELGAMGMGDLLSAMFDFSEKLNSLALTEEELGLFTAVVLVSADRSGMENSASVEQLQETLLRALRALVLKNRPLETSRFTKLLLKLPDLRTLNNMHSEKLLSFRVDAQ
ABCB6 inh CP1: blocks the human ABCB6 transporter. K562-ABCB6 porphyrin accumulation, flow cytometry, 1 h; stronger effect = lower value. ratio response (% of DMSO), % at 10 µM. shares compounds with ABCB6 inh 2. 700 tested, under 10 active;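 active = repeat-averaged ratio response below 75% of DMSO, the collection mean minus 3 SD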;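 also: median porphyrin fluorescence at 575 nm with 488 nm excitation from mitochondria; lower ratio means less porphyrin signal so ABCB6 inhibition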
K562 vector FC: effect in K562 cells lacking ABCB6, counter-screen | shares compounds with ABCB6 inh 2 | K562 empty-vector cells, flow cytometry fluorescence, 1 h | percent response (fluorescence), % at 100 µM | 25 tested, under 10 active;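 active = compounds whose half-maximal effective concentration is below 100 µM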
* hit, by the source's call; . = no result given.

SMILES | Exocytosis inh | VLA-4 inh | PG9 binder | ABCB6 inh 2 | Rev-erbA mod | ABCB6 inh CP1 | others
COc1ccc(NC(=O)CN2CCC(NC(=O)C3CCCCC3)CC2)cc1 | 4.0 | -0.5 | -1.2 | 68.0* | 0.4 | 98.0
CCN1C(=O)/C(=C/c2cccs2)N(C)C1=S | 5.4 | 19.3 | -3.2 | 98.0 | 1.2 | .
O=C(CSc1ncnc2ccccc12)Nc1ccc2c(c1)OCO2 | 3.3 | 19.0 | 0.2 | 98.0 | -0.1 | .
CC(c1cccs1)N(Cc1ccco1)C(=O)Nc1ccc(Cl)c(Cl)c1 (stereo not drawn) | 3.4 | 9.3 | -0.8 | 97.0 | 0.1 | .
CN(CC(=O)Nc1ccc(F)cc1)C(=O)COC(=O)COc1ccc(C#N)cc1 | -4.5 | -0.7 | -0.3 | 68.0* | -2.6 | 102.0
CN(Cc1ccccc1)S(=O)(=O)c1cccc(C(=O)OCc2ccccc2Cl)c1 | . | . | . | . | 9.3 | .
Cc1c(C(=O)Nc2ccccc2F)sc2nc3n(c(=O)c12)CCC3 | -1.8 | -11.1 | -1.8 | 98.0 | -1.8 | 98.0
CCOC(=O)C1CCN(Cc2ccc(F)c(Br)c2)CC1 | -0.9 | 8.4 | -2.6 | 69.0* | -2.4 | 99.0
O=C(CSc1ncnc2scc(-c3ccccc3)c12)N1CCN(Cc2ccc3c(c2)OCO3)CC1 | -2.9 | -50.4 | -1.3 | 89.0 | 3.1 | .
CCn1c(SCC(=O)Nc2ccccc2-c2ccccc2)nnc1-c1cnccn1 | . | . | . | . | 3.1 | .
Cc1ccc2[nH]c(=O)c(CN(Cc3cccs3)Cc3nnnn3Cc3ccccc3)cc2c1 | -1.1 | 5.1 | -1.2 | 40.0* | 4.5 | 103.0
CC(=O)N1CCCN(S(=O)(=O)c2ccc3c(c2)n(C)c(=O)c(=O)n3C)CC1 | . | . | . | . | -3.5 | .
O=C(CCc1nnc2ccc(N3CCC4(CC3)OCCO4)nn12)N1CCCCC1 | 3.3 | -1.8 | -1.4 | 97.0 | 10.7 | 96.0
Cc1cccc(N2CCN(C(=O)C3(S(=O)(=O)c4ccc(Cl)cc4)CC3)CC2)c1C | -3.0 | 1.0 | -0.1 | 98.0 | -1.6 | .
COc1ccc(S[C@]2(C(=O)N(C)C)CC(=O)N(C(=O)C3CC3)[C@@H]2c2ccc(OC)cc2)cc1 | . | . | . | . | 2.1 | .
COc1ccc(-c2cc(C(=O)Nc3c(C)nn(Cc4ccccc4)c3C)no2)cc1 | -2.7 | 0.3 | -3.5 | 51.0* | 3.1 | 100.0
CC(OC(=O)c1ccc(=O)n(Cc2ccccc2)n1)C(=O)Nc1cccc(Cl)c1 (stereo not drawn) | 3.6 | 13.7 | 0.2 | 68.0* | -1.8 | 101.0
O=C(CCCCCNc1nc(=S)[nH]c2ccccc12)N1CCN(c2ccccn2)CC1 | -1.3 | -6.8 | -3.1 | 74.0* | -0.1 | 100.0
Cc1ccccc1CN1CCCCC(NC(=O)c2c(F)cccc2F)C1=O (stereo not drawn) | . | . | . | . | 3.0 | .
Cc1cc(C)cc(CC(=O)N2CCC2(C)C(=O)NS(=O)(=O)c2ccc(Br)cc2)c1 (stereo not drawn) | -3.0 | . | -0.4 | 96.0 | 0.3 | 100.0
COc1ccc(CNC(=O)C(C#N)c2nc3ccccc3nc2N2CCN(C)CC2)cc1 (stereo not drawn) | 30.3 | 1.5 | -1.3 | 99.0 | -0.7 | .
CNC[C@H](O)[C@@H](O)[C@H](O)[C@H](O)CO | . | . | . | . | -5.2 | .
COc1ccc2nc(SCC(=O)N3CCCCC3)c(C#N)cc2c1 | 10.5 | 3.8 | -1.1 | 92.0 | -3.0 | .
COCCCN1C(=O)C(O)=C(C(=O)c2ccco2)C1c1ccccc1 (stereo not drawn) | 0.9 | 14.5 | 5.4 | 116.0 | -5.4 | .
COc1cccc(NC(=O)n2ccc3ccc(-c4ccc5ccn(C(=O)Nc6cccc(OC)c6)c5c4)cc32)c1 | . | . | . | . | 4.7 | .
SMILES | Exocytosis inh | VLA-4 inh | PG9 binder | ABCB6 inh 2 | Rev-erbA mod | ABCB6 inh CP1 | others
CCCCCCCCN1C(=O)[C@@H](CC(=O)NCC23CC4CC(CC(C4)C2)C3)C[C@@]2(C(=O)OC)C1=C[C@H](C(C)C)O[C@@H]2C1CC1 | . | . | . | . | 1.4 | .
CCOc1ccccc1NC(=O)c1nc(S(=O)(=O)Cc2ccccc2)ncc1Cl | 46.9 | 14.1 | 0.0 | 44.0* | 4.3 | . | K562 vector FC=275.6
O=C(Nc1ccccc1)Nc1c(-c2ccc(F)cc2)nc2ncccn12 | . | . | . | . | 2.4 | .
CCc1nnc(NC(=O)Cc2ccc(OC)cc2)s1 | -3.8 | 6.2 | -0.5 | 98.0 | -2.9 | .
COc1cccc(CN2CCNC(=O)C2CC(=O)NCc2cn3ccccc3n2)c1OC (stereo not drawn) | -0.5 | 6.6 | -0.7 | 73.0* | -3.6 | 97.0
COC(=O)[C@]12C[C@H](CC(=O)NCCC(C)C)C(=O)N(Cc3ccc(Cl)cc3Cl)C1=C[C@H](C(C)(C)C)O[C@@H]2C | . | . | . | . | -1.0 | .
CCCc1nnc(NC(=O)c2nc(S(=O)(=O)Cc3ccc(C)cc3)ncc2Cl)s1 | 6.1 | 3.3 | -1.0 | 91.0 | 7.9 | . | K562 vector FC=260.7
O=C(COC(=O)c1ccc2[nH]c3c(c2c1)CCCC3)Nc1ccccc1Cl | -4.5 | 2.7 | 0.4 | 87.0 | 0.6 | .
CC(C)=CCc1c(O)ccc(C(=O)Cc2ccccc2)c1O | 0.7 | 21.2 | -0.7 | 64.0* | 4.1 | 96.0
CN1C[C@]2(C=C3CCCCC3n3c(=O)n(-c4ccccc4)c(=O)n32)N(C(=O)OCc2ccccc2)C1=NC(=O)c1ccccc1 (stereo partly drawn) | . | . | . | . | -2.4 | .
CCc1nc2ccccc2c(C(=O)OCC(=O)C(C)(C)C)c1C | -0.4 | -3.5 | -1.5 | 103.0 | 0.3 | .
Cc1ccccc1CN1CCN(C(=O)[C@H]2O[C@@H](n3cnc(C(N)=O)n3)[C@H](O)[C@@H]2O)CC1 | . | . | 0.4 | . | 12.6 | .
Cc1c(C(=O)NCc2ccc(F)cc2)c(-c2ccccc2)nn1-c1ccccc1 | -2.9 | -20.6 | -2.4 | 101.0 | 3.1 | .
CC1(C(=O)NS(=O)(=O)c2ccc(F)cc2F)CCN1C(=O)Cc1cc(F)ccc1F (stereo not drawn) | -4.1 | . | -1.9 | 86.0 | 1.2 | .
CC(C)C1CCC(C(=O)N[C@@H](Cc2ccccc2)C(=O)O)CC1 (stereo partly drawn) | . | . | . | . | -4.9 | .
Cc1noc(C)c1S(=O)(=O)N1CCC(C(=O)O)CC1 | 22.4 | 15.3 | -1.6 | 100.0 | -5.1 | 99.0
CC(CNC(=O)c1ccc(C#N)cc1)NC(=O)c1ccc(C#N)cc1 (stereo not drawn) | 4.7 | 5.6 | -3.4 | 73.0* | -4.8 | 101.0
CCOc1ccc2nc(SCC(=O)NCc3ccccc3OC)[nH]c2c1 | 3.1 | 18.6 | -0.4 | 72.0* | 0.5 | 103.0
CC(C)(C)c1ccc(CC(=O)N2CCC2(C)C(=O)NS(=O)(=O)c2cccc(C#N)c2)cc1 (stereo not drawn) | 4.3 | . | 0.7 | 61.0* | 1.5 | 102.0
COc1ccc(S(=O)(=O)NC(=O)C2(C)CCN2C(=O)Cc2ccccc2Cl)cc1OC (stereo not drawn) | 10.2 | . | -0.7 | 96.0 | -1.8 | .
